TIM10 inh = growth inhibitors of isogenic TIM10 control yeast, primary screen, counter-screen for tim10-1 yeast inhibitor project, luminescence, uHTS; S. cerevisiae TIM10 strain growth, BacTiter-Glo luminescence, 24 h; inhibition, % at 10 µM; actives 1.4% (n = 330,000);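 active means inhibition of 40% or more at the single tested concentration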;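 further: wild-type TIM10 isogenic control strain grown at permissive 25 °C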
tim23-1 inh = growth inhibitors of tim23-1 mutant yeast, primary screen, luminescence, uHTS | actives 1.3% (n = 330,000) | S. cerevisiae tim23-1 growth, BacTiter-Glo luminescence, 24 h | inhibition, % at 20 µM;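 active means growth inhibition of the mutant yeast at or above 50%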;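 further: temperature-sensitive mutant grown at 25 °C; plate controls were DMSO-treated mutant yeast for no effect and medium wells lacking yeast for full effect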
MPTP block = mitochondrial permeability transition pore inhibitors, primary screen, biochemical, isolated mouse mitochondria, absorbance. inhibition, % at 10 µM. actives 1.4% (n = 360,000). Ca2+ swelling absorbance, 30 min;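 active means inhibition of 50% or more, scaled per plate between neutral and stimulator controls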;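 further: 0% = DMSO wells given calcium and 100% = 1 mM EGTA wells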
Mdm2-MdmX inh = inhibitors of human Mdm2-MdmX association, primary screen, cell-based, luminescence, split luciferase, SaOS-2, uHTS | SaOS-2 split-luciferase Mdm2/MdmX complementation | inhibition, % at 8 µM | actives 3% (n = 330,000) | AID 485346, 2010 | Protein Mdm4 (Homo sapiens) + E3 ubiquitin-protein ligase Mdm2 (Homo sapiens), …;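 active means inhibition of at least 50% at 8 µM in the primary screen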
Target sequence (O15151 whole entry, looked up): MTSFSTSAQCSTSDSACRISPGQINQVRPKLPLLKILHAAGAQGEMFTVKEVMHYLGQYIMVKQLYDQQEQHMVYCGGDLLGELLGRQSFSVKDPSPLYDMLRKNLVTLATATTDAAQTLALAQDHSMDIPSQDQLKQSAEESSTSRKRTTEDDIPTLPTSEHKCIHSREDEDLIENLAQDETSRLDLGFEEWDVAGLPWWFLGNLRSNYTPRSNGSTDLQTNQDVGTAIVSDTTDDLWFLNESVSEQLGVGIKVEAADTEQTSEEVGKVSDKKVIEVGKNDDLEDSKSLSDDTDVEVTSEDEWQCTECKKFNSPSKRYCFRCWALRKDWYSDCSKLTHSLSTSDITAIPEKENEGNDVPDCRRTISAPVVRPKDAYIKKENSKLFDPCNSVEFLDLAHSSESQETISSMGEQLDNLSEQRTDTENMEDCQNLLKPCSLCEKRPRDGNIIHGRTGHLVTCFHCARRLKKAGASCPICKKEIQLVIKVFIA
Target sequence (Q00987 whole entry, looked up): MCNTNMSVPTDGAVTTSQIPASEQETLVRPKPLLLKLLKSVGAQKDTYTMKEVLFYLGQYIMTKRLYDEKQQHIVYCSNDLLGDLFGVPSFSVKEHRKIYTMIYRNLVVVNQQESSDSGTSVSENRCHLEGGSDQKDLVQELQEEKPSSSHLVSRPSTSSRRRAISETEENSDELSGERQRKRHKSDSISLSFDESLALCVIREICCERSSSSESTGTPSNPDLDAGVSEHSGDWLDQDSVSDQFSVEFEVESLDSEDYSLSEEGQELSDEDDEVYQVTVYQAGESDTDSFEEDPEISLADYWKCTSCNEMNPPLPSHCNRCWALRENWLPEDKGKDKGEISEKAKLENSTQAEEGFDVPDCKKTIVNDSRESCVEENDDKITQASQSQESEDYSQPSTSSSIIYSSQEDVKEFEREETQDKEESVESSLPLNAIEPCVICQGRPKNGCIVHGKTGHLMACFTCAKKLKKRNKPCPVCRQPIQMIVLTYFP
tim10-1 inh = growth inhibitors of tim10-1 mutant yeast, primary screen, luminescence, uHTS | actives 2.2% (n = 330,000) | AID 463190, 2010 | S. cerevisiae tim10-1 ts strain growth, BacTiter-Glo, 24 h | inhibition, % at 20 µM;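 active means inhibition of at least 40%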;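 further: mutant grown at 25 °C; 0% = DMSO wells with yeast and 100% = wells holding no yeast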
Mdm2 MdmX conf = Mdm2-MdmX complex disruptors, retested hits, confirmation, luminescence, single concentration. Mdm2-MdmX binding, luminescent assay. shares compounds with Mdm2-MdmX inh. actives 55% (n = 10,000). inhibition, % at 8 µM; in the data active means inhibition above about 40%
FLuc counter = full-length luciferase signal inhibition, confirmation, counter-screen for Mdm2/MdmX interaction inhibitor project, cell-based, single concentration, SaOS-2; actives 77% (n = 6,200); SaOS-2 full-length luciferase counterscreen, luminescence; shares compounds with Mdm2-MdmX inh; inhibition, % at 8 µM;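 active means mean inhibition at 8 µM reaching about 37%, which flags the compound as non-specific, limit read from the data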;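 further: p53-null SaOS-2 cells with luciferase driven by a doxycycline-inducible promoter; compound on cells about two nights before reading with doxycycline added after day one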
* marks the source's active call; other numbers are inactive results; nt = no result shown. Only some compounds are listed: those with a hit (about 6.3% of all), similar ones and a draw of the others.

SMILES | TIM10 inh | tim23-1 inh | MPTP block | Mdm2-MdmX inh | tim10-1 inh | Mdm2 MdmX conf | FLuc counter
O=C(CN1CCC(n2nnc3ccccc32)CC1)Nc1ccc2c(c1)CCC2 | 20.9 | 20.0 | 2.3 | 24.8 | 18.3 | nt | nt
COc1ccc(NC(=O)CN(C)C(=O)c2ccc(C)c(S(=O)(=O)N3CCCCC3)c2)cc1 | nt | nt | 1.8 | nt | nt | nt | nt
COc1ccc(Cl)cc1-c1cc(C(=O)N[C@H](C)c2ccccc2)[nH]n1 | nt | nt | -0.5 | nt | nt | nt | nt
O=C(c1cc(-c2cccs2)nn1-c1ccccc1)N1CCN(S(=O)(=O)c2ccccc2)CC1 | 2.6 | 21.1 | 0.8 | 54.5* | 25.2 | 38.4 | 91.6*
C/C(=N\Nc1ccc2nncn2n1)c1ccco1 | 10.4 | 10.3 | 2.4 | 30.6 | 10.1 | nt | nt
CCOc1ccccc1C(=O)Nc1ccc2nc(N3CCN(c4ncccn4)CC3)cc(C)c2c1 | 22.7 | 13.8 | nt | 95.8* | 31.0 | 84.2* | 51.1*
CC(C)NC(=S)N=Nc1c(O)[nH]c2ccc([N+](=O)[O-])cc12 | 20.6 | -7.0 | -3.5 | 40.3 | 17.3 | nt | nt
CC(O)(c1ccccc1)c1nc(-c2cccc(C#N)c2)cs1 (centres undefined) | nt | nt | -0.6 | nt | nt | nt | nt
Cn1nc([N+](=O)[O-])c(C(C#N)c2ccccn2)c(Cl)c1=O (centres undefined) | -21.2 | -6.7 | 2.1 | 22.8 | 10.7 | nt | nt
CN(C)S(=O)(=O)c1ccc(N2CCCC2)c(C(=O)Nc2nc(-c3cc(F)ccc3F)cs2)c1 | 5.1 | 16.2 | 4.1 | 54.8* | 6.4 | 47.3* | 47.5*
Cc1nc(Nc2nc(CSc3nc4ccccc4[nH]3)cc(=O)[nH]2)nc2ccccc12 | 4.1 | 17.0 | 2.7 | 55.2* | 3.6 | 65.5* | 61.3*
Cn1c(/C(C#N)=C(\O)c2ccc([N+](=O)[O-])cc2)nc2ccccc21 | 0.5 | -5.3 | -0.2 | 85.7* | -11.3 | 27.2 | nt
COc1ccc([N+](=O)[O-])cc1NC(=O)COC(=O)C12CC3CC(CC(O)(C3)C1)C2 | nt | nt | 1.0 | nt | nt | nt | nt
O=C1C(Cc2ccccc2)Nc2ncnc(N3CCc4ccccc4C3)c2N1Cc1ccc(Cl)cc1 (centres undefined) | 33.2 | 46.0 | -0.6 | 56.0* | 32.7 | 49.1* | 57.3*
ON=C1c2cc(OCCN3CCCCC3)ccc2-c2ccc(OCCN3CCCCC3)cc21 | -17.6 | -20.9 | 5.0 | 96.7* | -21.3 | 70.0* | 91.0*
COc1cccc(-c2sc3cc(OC)c(OC)cc3c2-c2ccc(OCCN3CCCCC3)cc2)c1 | 19.7 | 42.6 | -0.5 | 78.3* | 13.7 | 23.4 | nt
COc1ccc(C(=O)Oc2c(CN3CCOCC3)cc(Cl)c3cccnc23)cc1OC | 12.9 | 35.8 | nt | 60.2* | 29.8 | 36.9 | nt
CCc1ccc2nc(N(CCCN(C)C)C(=O)c3ccc(S(=O)(=O)N4CCCc5ccccc54)cc3)sc2c1 | 38.0 | 38.7 | 1.5 | 91.2* | 39.7 | 29.6 | nt
Cn1c(=O)n(CC(=O)O)c(=O)c2c1nc1n2CCCN1Cc1ccccc1 | 6.2 | -1.1 | -0.5 | -22.5 | 9.2 | nt | nt
O=C(NCc1ccccc1Cl)c1cccc2c1C(=O)c1ccc(-c3ccc(OC(F)(F)F)cc3)cc1S2(=O)=O | -9.5 | 3.4 | -5.5 | 67.7* | -3.2 | 6.4 | nt
CSc1nc2sc(-c3ccccc3)cc2c(=O)n1N | 14.4 | 19.0 | -1.9 | 68.2* | 18.4 | 40.5* | 164.1*
C=CS(=O)(=O)c1ccc(Oc2ccc(S(=O)(=O)C=C)cc2)cc1 | 21.8 | 41.3 | 26.2 | 99.7* | 35.4 | 99.7* | 0.7
Cc1oc(-c2ccc(Cl)cc2)nc1CN1CCC(C(=O)N2CCc3ccccc3C2)CC1 | 33.6 | 34.1 | 9.5 | 51.6* | 36.1 | 37.2 | 58.5*
CC1(C(=O)NCc2ccccc2Br)CCN1Cc1csc2ccccc12 (centres undefined) | nt | nt | 1.4 | nt | nt | nt | nt
CCn1c(=O)c2c(cnn2C)c2ccccc21 | 3.1 | -7.1 | 8.1 | 80.9* | 25.7 | 11.8 | nt
SMILES | TIM10 inh | tim23-1 inh | MPTP block | Mdm2-MdmX inh | tim10-1 inh | Mdm2 MdmX conf | FLuc counter
C[C@H](NC(=O)c1[nH]cnc1C(=O)Nc1ccc(CNC(=O)OC(C)(C)C)cc1)C(=O)OCc1ccccc1 | -11.4 | 7.8 | 0.5 | 80.1* | -7.8 | 14.2 | nt
CCCCn1nnnc1C(c1cc2ccccc2o1)N1CCN(c2ncccc2C#N)CC1 (centres undefined) | nt | nt | -0.9 | nt | nt | nt | nt
Cc1cc2nc(C3CCCCC3)c(Cc3ccccc3)n2c(C)c1Br | nt | nt | 1.9 | nt | nt | nt | nt
Cn1cncc1C#Cc1c(-c2ccc(S(C)(=O)=O)cc2)sc2ccccc12 | 12.6 | 38.5 | -2.2 | 64.7* | 23.6 | 28.4 | nt
CC(=O)Nc1ccc(CN2C(=O)C(C)(C)ON=C2c2ccc(C(F)(F)F)cc2)cc1 | nt | nt | -1.0 | nt | nt | nt | nt
CCCC(=O)N1CCC1(C)C(=O)NS(=O)(=O)c1cc2c(cc1C)CCCS2(=O)=O (centres undefined) | nt | nt | -1.8 | nt | nt | nt | nt
CSc1ccc(NC(=O)CC(C)=O)cc1 | -0.3 | 17.0 | -0.5 | 13.4 | 14.7 | nt | nt
Cc1ccc(-n2ncc(C(=O)Nc3cc(Cl)ccc3C)c2C2CCNCC2)cc1C | 9.7 | 2.3 | -2.6 | 66.2* | 3.9 | 38.1 | 71.7*
COc1cc([C@@H]2c3cc4c(cc3[C@H](O)[C@H]3COC(=O)[C@H]23)OCO4)cc(OC)c1OC | 1.0 | 13.5 | -0.6 | 74.6* | 4.4 | 53.6* | 125.9*
Cc1c(N2C(=O)/C(=C/c3ccccc3)SC2=S)c(=O)n(-c2ccccc2)n1C | 6.8 | 10.4 | -0.3 | 7.7 | 28.3 | nt | nt
CCCNC(=O)c1cccc(Br)c1 | -1.7 | 7.1 | 0.6 | 5.9 | -0.3 | nt | nt
O=C(OCc1ccccc1)N1CCCC2CC1c1ccccc12 (centres undefined) | nt | nt | -0.6 | nt | nt | nt | nt
O=C(OCc1cn([C@H]2CN(C(=O)C3CCCCC3)[C@@H](c3ccc(Cl)cc3)C[C@@H]2O)nn1)c1ccccc1 | nt | nt | 2.6 | nt | nt | nt | nt
Cc1ccc2[nH]c(CN3CCC(CO)(CC4CCCCO4)CC3)c(C)c2c1 (centres undefined) | 12.9 | 16.6 | 7.5 | 53.0* | 22.8 | 29.9 | nt
Cc1ccc(-n2nc3c(N4CCC(C(=O)NCCc5cccs5)CC4)nnc(C)c3c2C)cc1 | 4.5 | 4.7 | -1.6 | 54.5* | 4.0 | 37.1 | 89.2*
CCN(CC)CCNC(=O)C1CCN(S(=O)(=O)c2c(C)noc2/C=C/c2ccccc2F)CC1 | 6.9 | -10.0 | -0.8 | 56.4* | -12.8 | 23.8 | nt
Cc1cccc(CS(=O)(=O)c2ncc(Cl)c(C(=O)NCc3ccc4c(c3)OCO4)n2)c1 | 16.8 | 19.9 | -0.6 | 59.7* | 37.2 | 63.5* | 16.3

Compound activity deposited in PubChem by Sanford-Burnham Center for Chemical Genomics.
